# AHR act: AHR activators, primary screen, cell-based, luminescence, luciferase reporter, human; AHR-responsive luciferase reporter cells; Aryl hydrocarbon receptor (Homo sapiens), P35869; AID 2796, 2010; actives 2.5% (n = 320,000); activation, % at 5 µM; in the data active = activation above about 47%
# ADAM10 inh: human ADAM10 inhibitors, primary screen, biochemical, QFRET, HTS; Disintegrin and metalloproteinase domain-containing protein 10 (Homo sapiens), O14672; recombinant ADAM10, EDANS/DABCYL FRET peptide cleavage, 3 h; inhibition, % at 7 µM; actives 0.62% (n = 370,000); AID 720582, 2013;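 active = inhibition above a per-campaign cutoff equal to the mean of compounds falling between control-based bounds plus 3 SD, cut at about 20% in these data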
# proKLK7 act: proKLK7 zymogen activators, primary screen, biochemical, fluorescence intensity | Kallikrein-7 (Homo sapiens), P49862 | purified proKLK7, EDANS-DABCYL substrate fluorescence; 100% is mature enzyme control, 0% vehicle | activation, % at 7 µM | actives 0.9% (n = 370,000) | AID 652039, 2013;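 active = activation above the mean of all tested compounds plus 3 SD, computed per campaign excluding outliers beyond control limits, cut at about 13% in these data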
# Target sequence (P49862 whole entry, looked up): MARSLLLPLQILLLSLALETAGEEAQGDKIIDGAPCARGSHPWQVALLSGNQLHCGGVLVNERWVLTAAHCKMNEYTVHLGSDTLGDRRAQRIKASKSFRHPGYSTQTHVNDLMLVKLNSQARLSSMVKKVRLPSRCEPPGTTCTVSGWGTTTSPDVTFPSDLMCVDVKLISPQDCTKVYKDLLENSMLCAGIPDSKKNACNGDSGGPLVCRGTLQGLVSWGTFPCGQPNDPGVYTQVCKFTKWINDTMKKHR
# ADAM17 inh: ADAM17 inhibitors, primary screen, biochemical, QFRET; recombinant ADAM17, EDANS/DABCYL FRET peptide cleavage; inhibition, % at 6.95 µM; actives 0.83% (n = 370,000); AID 720648, 2013;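 active = inhibition above the mean of compounds lying between control limits plus 3 SD, set per campaign, cut at about 8.5% in these data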
# GRIN3A LBD mod: binders of NR3A ligand-binding domain, primary screen, biophysical, differential scanning fluorimetry, uHTS | NR3A LBD differential scanning fluorimetry, Tm shift; 0% = protein alone, 100% = glycine-bound protein | actives 2.5% (n = 340,000) | AID 1259313, 2017 | Tm shift relative to glycine control, % at 25 µM;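 active = melting temperature shift of at least 10% of the positive control shift, at one fixed dose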
# rCAG RNA binder: binders of r(CAG) RNA repeats, primary screen, biochemical, fluorescence; r(CAG) RNA repeat, TO-PRO-1 dye displacement fluorescence; inhibition, % at 3 µM; actives 1.3% (n = 370,000); AID 651821, 2012;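 active = inhibition above the plate cutoff, the mean of all test compounds on that plate plus 3 SD, cut at about 35% in these data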;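 also: higher means more dye released from RNA so lower well fluorescence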
# rCAG binder conf: small molecules binding CAG repeat RNA – biochemical, fluorescence, confirmation; r(CAG) RNA repeat, TO-PRO-1 dye displacement fluorescence; actives 70% (n = 4,300); shares compounds with rCAG RNA binder; inhibition, % at 3 µM;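 active = inhibition above a per-plate cutoff, the mean inhibition of sample wells plus 3 SD, cut at about 35% in these data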;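 also: loss of TO-PRO-1 fluorescence as compound displaces dye from 1x1 AA loop RNA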
# dCAG dye counter: displacement of TO-PRO-1 from CAG DNA duplex, counter-screen for rCAG RNA repeat binder project, biochemical, fluorescence, TO-PRO-1 dye, d(CAG) DNA oligo; inhibition, % at 3 µM; shares compounds with rCAG RNA binder; d(CAG) DNA oligo TO-PRO-1 dye displacement; AID 652068, 2013; actives 94% (n = 4,300);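 active = inhibition above its plate's cutoff, the mean test-well inhibition plus 3 SD, cut at about 4.8% in these data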;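 also: hits displace the dye from DNA and so lower well fluorescence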
# A number is an active result; . = inactive; / = no result shown. In the library only some 7% were active in any assay of this set; here they are far more common.
SMILES,AHR act,ADAM10 inh,proKLK7 act,ADAM17 inh,GRIN3A LBD mod,rCAG RNA binder,rCAG binder conf,dCAG dye counter
Cc1ccc2nc(SCC(=O)Nc3ccc4c(c3)OCCO4)[nH]c2c1,.,.,.,.,.,.,/,/
Cc1ccc(S(=O)(=O)/N=C2/NC(=O)/C(=C/c3ccccn3)S2)cc1,.,.,.,.,.,44.6,37.3,10.2
Cc1ccc([C@@H]2CC=C(C(=O)O)[C@H](c3cccc(Cl)c3)N2S(=O)(=O)c2ccccc2C)cc1,.,.,.,.,.,81.8,76.9,43.4
Cc1ccc(S(=O)(=O)Nc2ccc3cn[nH]c3c2)cc1,.,.,.,.,.,47.1,.,.
CC1(c2nnnn2-c2ccc(F)cc2)CCCC(=O)N1CCc1c[nH]c2ccccc12 (stereo not given),/,.,.,.,/,.,/,/
CCOc1ccc(S(=O)(=O)N2CCN(Cc3ccc4c(c3)OCO4)CC2)cc1OCC,.,.,.,.,.,.,/,/
CC(=O)CC(=O)NC1C2CC3CC(C2)CC1C3 (stereo not given),.,.,.,.,.,.,/,/
O=C(Nc1ccc2ccccc2c1)c1cccc2ccccc12,/,.,.,.,.,.,/,/
C[C@@H]1C[C@H](O)CCCCCC(=O)Cc2cc(O)cc(O)c2C(=O)O1,/,.,.,.,/,.,/,/
Nc1[nH]c(C(=O)c2ccc(Br)cc2)c(-c2ccc(Cl)cc2)c1C(=O)NCCc1c[nH]c2ccccc12,/,.,.,.,/,.,/,/
O=C(O)CC1S/C(=N/N=C/c2ccc(-c3ccc(Cl)c([N+](=O)[O-])c3)o2)NC1=O (stereo not given),.,.,.,.,.,35,.,8.0
COc1cccc(N2CCN(S(=O)(=O)c3c(C)[nH]c(C)c3C(=O)N3CCCC3)CC2)c1,.,.,.,.,.,.,/,/
COc1ccc(OC)c(C=NNC(=O)c2ccccc2NS(=O)(=O)c2cccs2)c1,.,.,.,.,.,60,50,15
O=c1[nH]c(/C=C/c2ccc(Br)cc2)nc2ccccc12,.,.,.,.,.,.,/,/
Cc1ccc(N=Nc2c(O)[nH]c(=O)[nH]c2=O)cc1S(=O)(=O)Nc1ccc(Br)cc1,.,.,.,.,.,36.2,.,10.6
Cc1cc(/C=N/Nc2ccc([N+](=O)[O-])cn2)c(C)n1-c1ccc(C(=O)O)cc1,.,.,.,.,.,42.3,.,9.4
Cc1cc(C(=O)N/N=C/c2cccc([N+](=O)[O-])c2O)n[nH]1,.,.,.,.,.,.,/,/
O=C(O)c1cccc(N2C(=O)c3ccc(Oc4ccc(Cl)cc4)cc3C2=O)c1,.,.,.,.,.,44,42,9.9
COc1ccc(C)cc1NC(=O)c1ccccc1NS(=O)(=O)c1ccc(Cl)s1,.,.,.,.,17,90,84,54
COC(=O)c1c(C)n(-c2ccccc2)c2ccc(O)cc12,.,.,.,.,.,.,/,/
Clc1ccc(CN=C2Nc3ccccc3CS2)cc1,.,.,.,.,.,.,/,/
CC(C)OP(=O)(OC(C)C)C1(NS(=O)(=O)c2ccc(Cl)cc2)C=C(Cl)C(=O)C(Cl)=C1,.,.,.,.,.,40.1,.,5.9
COc1ccc(C2C(C#N)=C(N)Oc3c2c(-c2ccccc2)nn3-c2ccccc2)c(OC)c1OC (stereo not given),.,.,.,.,.,42,.,10
Cc1ccc(NC(=O)[C@@H](Cc2ccccc2)NC(=O)[C@H]2O[C@@H](n3ccc(=O)[nH]c3=O)[C@H](O)[C@@H]2O)cc1C,/,.,.,.,/,.,/,/
COc1ccc(Cn2cc(CN3[C@@H](CC(C)C)COc4cccc(F)c4S3(=O)=O)nn2)cc1,/,.,.,.,/,.,/,/
SMILES,AHR act,ADAM10 inh,proKLK7 act,ADAM17 inh,GRIN3A LBD mod,rCAG RNA binder,rCAG binder conf,dCAG dye counter
COc1ccc(-n2c(SCc3ccc([N+](=O)[O-])cc3)nnc2-c2ccco2)cc1,/,.,.,.,/,.,/,/
Cc1ccc(S(=O)(=O)Nc2ccc3c(c2)C(=O)c2ccccc2-3)cc1,/,.,.,.,/,37.1,.,7.0
O=C(CCN1C(=O)/C(=C\C=C\c2ccccc2)SC1=S)Nc1ccccc1C(=O)O,.,.,.,.,.,42,88,57
COc1ccc(C(=O)Nc2ccc(S(=O)(=O)Nc3cnc4ccccc4n3)cc2)cc1,.,.,.,.,.,45.9,.,5.7
O=C1S/C(=C\c2ccc(O)c([N+](=O)[O-])c2)C(=O)N1c1ccccc1Cl,.,.,.,.,.,48,44,11
O=C(CSc1ncn(-c2ccccc2)n1)Nc1ccc2c(c1)OCCO2,.,.,.,.,.,.,/,/
COC(=O)[C@]12C[C@H](CC(=O)N3CCOCC3)C(=O)N(Cc3cccc4ccccc34)C1=C[C@H](C1CCCC1)O[C@@H]2C,/,.,.,.,/,.,/,/
C=CCOc1ccc(Br)cc1/C=C1\NC(=S)N(C(C)=O)C1=O,.,.,.,.,.,66,49,15
C=CCOC(=O)c1cc(-c2ccc(/C=C3\C(=O)NC(=O)C(C#N)=C3C)o2)ccc1Cl,/,.,.,.,.,62.6,87.4,51.0
CC1=Nc2nc(N3CCCCC3)c(C#N)c3c4c(nc(c23)N1)N(c1ccc(C(C)C)cc1)C(=O)C4,.,.,.,.,.,62.4,38.5,21.7
O=C(Nc1ccc(Cl)c(Cl)c1)NC1CCS(=O)(=O)C1 (stereo not given),.,.,.,.,.,.,/,/
